Laboratory results: PubChem BioAssay AID528 (NMMLSC, 2006)
Fewer than 10 of roughly 24,000 compounds were called active. Inconclusive results (about 9%) are left out.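 The calls were made as follows: active = fluorescent ligand binding to cells raised by more than 40% of the manganese-induced maximum; inconclusive = compound's own fluorescence above 85% of the ligand control signal; inactive = the rest.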 A selection follows.

Target: Integrin alpha-4 (Homo sapiens) (UniProt P13612)
Assay: increased LDV-FITC ligand binding on VLA-4 – Jurkat cells, flow cytometry, primary screen (AID 528);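 also: 0% = ligand binding without compound and 100% = manganese-stimulated maximal binding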
Conditions: stronger effect = higher value, screened at 10 µM (by protocol)

Chain of Integrin alpha-4 (Homo sapiens) (P13612 whole entry, looked up): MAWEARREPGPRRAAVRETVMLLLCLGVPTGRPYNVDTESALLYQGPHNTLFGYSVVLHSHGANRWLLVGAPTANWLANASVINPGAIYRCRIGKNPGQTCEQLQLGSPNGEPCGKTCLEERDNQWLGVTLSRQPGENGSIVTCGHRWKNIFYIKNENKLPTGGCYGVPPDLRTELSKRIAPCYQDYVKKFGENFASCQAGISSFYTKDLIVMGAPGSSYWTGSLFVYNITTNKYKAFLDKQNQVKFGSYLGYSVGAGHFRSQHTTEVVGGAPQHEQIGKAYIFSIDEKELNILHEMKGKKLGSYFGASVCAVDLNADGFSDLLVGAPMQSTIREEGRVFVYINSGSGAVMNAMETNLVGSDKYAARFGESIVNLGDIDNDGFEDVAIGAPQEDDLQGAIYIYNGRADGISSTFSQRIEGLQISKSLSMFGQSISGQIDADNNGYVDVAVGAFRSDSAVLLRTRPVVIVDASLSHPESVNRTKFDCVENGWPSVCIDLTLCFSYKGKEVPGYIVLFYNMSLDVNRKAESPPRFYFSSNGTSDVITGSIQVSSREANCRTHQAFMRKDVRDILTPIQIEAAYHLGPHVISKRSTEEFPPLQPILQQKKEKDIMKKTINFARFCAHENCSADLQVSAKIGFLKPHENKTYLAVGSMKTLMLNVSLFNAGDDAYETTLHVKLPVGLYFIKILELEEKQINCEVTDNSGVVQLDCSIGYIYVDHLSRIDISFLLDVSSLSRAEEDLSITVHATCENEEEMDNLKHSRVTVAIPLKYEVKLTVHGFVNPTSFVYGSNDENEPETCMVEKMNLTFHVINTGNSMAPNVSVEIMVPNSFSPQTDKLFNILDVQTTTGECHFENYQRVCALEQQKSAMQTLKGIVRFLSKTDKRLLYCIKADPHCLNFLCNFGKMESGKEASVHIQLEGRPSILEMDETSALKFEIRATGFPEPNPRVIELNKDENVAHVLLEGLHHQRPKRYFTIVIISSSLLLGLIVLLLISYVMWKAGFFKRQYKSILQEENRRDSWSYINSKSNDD

activation, inactive:
CCOC(=O)Cn1c(N)c(C(=O)OC)sc1=S -9%, CCOc1ccc(/C(O)=C2/C(=O)C(=O)N(Cc3cccnc3)C2c2ccc(N(C)C)cc2)c(C)c1 (configuration not stated) -4%, CCOC(=O)C1CCN(C(=O)C2CCN(S(=O)(=O)CC)CC2)CC1 0%, Cn1nnnc1SCc1cc(=O)[nH]c2ccccc12 -4%, O=C(CC(NCCN1CCOCC1)C(=O)O)Nc1cccc(Cl)c1 (configuration not stated) 5%, CC(=O)Nc1cc(C(=O)O)ccc1S(=O)(=O)c1ccc(Cl)cc1 5%, O=C(c1ccc(=O)[nH]c1)N(Cc1ccco1)C1(C(=O)NC2CCCCC2)CCCCC1 8%, COC(=O)c1cc(S(=O)(=O)NC2CCN(Cc3ccccc3)CC2)cn1C 12%, CC(c1ccco1)N(C(=O)c1ccc(S(=O)(=O)N2CCCCC2)cc1)c1ccccn1 (configuration not stated) -5%, O=C1CC(c2cccc(F)c2)C2=C(CCCC2=O)N1 (configuration not stated) 0%, Cc1nc(NC(=O)C23CCC(C)(C(=O)O2)C3(C)C)sc1C (configuration not stated) 2%, CC1Cc2nc(SCC(=O)Nc3ccccc3F)n(C)c(=O)c2S1 (configuration not stated) -5.7%, Cc1ccc(C)c(NS(=O)(=O)c2cc(Br)cnc2N)c1 -9%, O=C1CC(c2cccc(Br)c2)C2=C(CCCC2=O)N1 (configuration not stated) -3%, COc1cccc(NC(=O)Cn2cnc3sc(C)c(S(=O)(=O)N4CCN(C)CC4)c3c2=O)c1 1%, CCOC(=O)CSc1nnc(CNC(=O)c2cccs2)n1-c1ccccc1 -4%, O=C1N=C(N2CCOCC2)CS1 5%, C=CCOC(=O)C1=C(C)OC(N)=C(C#N)C1c1ccc(F)cc1 (configuration not stated) -2.5%, CCOC(=O)c1ccc(Nc2cc(C)nc3nc(C)nn23)cc1 5%, COCCCNC(=O)CCc1nc2cccnc2n1Cc1ccc(OC)cc1 4%, COc1cccc(Oc2ccc(N)cc2)c1 8%, CCCN1CCN(C(=O)Cn2ncc3ccccc32)CC1 5%, Cc1cccc(N2CCN(C(=O)C3CCN(S(=O)(=O)c4cnc[nH]4)CC3)CC2)c1C 0%, COc1cccc(NC(=O)C2CCCN2C(=O)OCc2ccccc2)c1 (configuration not stated) -5%, CC(=O)c1c(C)[nH]c(C(=O)NCCCN2CCCC2)c1C 1%, COc1cc2[nH]c(=S)n(CCN3CCCCC3C)c(=O)c2cc1OC (configuration not stated) -3%, Cn1c(=O)cc(OCCCC(=O)N2CCN(c3ccccn3)CC2)c2ccccc21 -10%, Cc1cccn2c(=O)c3cc(C(=O)NCc4ccccn4)n(C)c3nc12 -2%, Cc1nc(SCC(=O)Nc2cc(C)on2)c2c3c(sc2n1)CCCC3 -3.5%, COc1ccc(C(=O)N(CCN2CCOCC2)CC(=O)NC2CCCC2)cc1OC 6.5%, O=C(CN1CCOc2ccccc21)N1CCC(Cc2ccccc2)CC1 -1%, CCOC(=O)CSc1nnc(CNC(=O)Cc2ccccc2)n1-c1ccccc1OC -3%, CC1CCC(NS(=O)(=O)c2ccc3c(c2)n(C)c(=O)c(=O)n3C)CC1 (configuration not stated) 6%, COc1cc(OC)cc(-c2nc3nc(C)c(CCC(=O)NCc4ccco4)c(C)n3n2)c1 -2.7%, Cc1cc(C)nc(-n2nc(C)cc2NC(=O)c2ccc(Br)o2)n1 1.5%, Cc1nc2ccc(NC(=O)N3CCC(c4ccccc4)C3)cc2nc1C (configuration not stated) -3%, O=C(CNS(=O)(=O)c1ccc(Br)s1)NCc1ccc2c(c1)OCO2 -4%
